From article PMC12136788
Numbering of substitutions follows the chain as printed. In all, about 24,000 sequences were measured (“enrichment r”: median about 0.99, highest 2% from about 3.7 on). The full list was thinned out, with the highest values kept by preference.

T1: UNK ZnF1-3 (human, UniProt Q9C0B0 31-174)
T1 sequence: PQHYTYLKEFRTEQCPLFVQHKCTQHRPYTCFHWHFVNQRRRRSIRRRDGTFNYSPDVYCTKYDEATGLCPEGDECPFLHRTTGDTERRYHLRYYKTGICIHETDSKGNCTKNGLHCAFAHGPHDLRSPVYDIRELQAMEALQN

B1: chr11:4127340:4127341:+_ENSG00000167325_ENST00000300738|hu_mus|hu_hu_hu_mus_False|28_38 (ssRNA)
RNA: GGGAGUUCUACAGUCCGACGAUCGGCAUAGUCAGGGUGCUUCGUGGUCAAGGUCGCGGCUGUCUCAGCAGCCAGGGUGUCCAGUUCCACUGUGGUGACCCCACUGUACAAGCCUUGGAUUACUUUCAUGGUGAUCUGAGCAGGCAACAGAGGAUUGAGCAUCA
B2: chr15:96529919:96529920:-_ENSMUSG00000022462_ENSMUST00000023099|mus_hu|FALSE|FALSE (ssRNA)
RNA: GGGAGUUCUACAGUCCGACGAUCUCUCUAUUCUCACGCAGACGUCUUCAGUGGGUUUCUCUCAGUCAAAUACAAAUCAUAAAAAACAAACAAAAAAUUUCCCCAAAUCCAACAACAGGCAGGAAAAAUAAUUUUAAUAAAAAACAACAGAGGAUUGAGCAUCA
B3: chr4:24541891:24541892:-_ENSG00000109606_ENST00000336812|perfect_dup|FALSE|FALSE (ssRNA)
RNA: GGGAGUUCUACAGUCCGACGAUCGGAUCCCAAUUCAGUCAGAUCUCCAUCAUCAUUUAAAGCAGCCAAAUAAUUCAAAAGUUCUAGGGCUCUCAUCAGAGUUUCAGGAGCUGGUGGGUCCAUAAAAUCAAAGUGUACCAAGUCCAACAGAGGAUUGAGCAUCA
B4: chr2:202488911:202488912:-_ENSG00000155755_ENST00000286196|hu_mus|hu_hu_hu_mus_False|58_68 (ssRNA)
RNA: GGGAGUUCUACAGUCCGACGAUCAUUGAAACAUUUUUCAUAAUCUCCAGUAGCAUUUCAGCAUUAUUAAUCAAAAAAUCUAUUACAAAUACAUGUAUCUUAUAAAAAUACACUUAAAAACACGAGUGGGGAGCGCAGGCGCCACAACAGAGGAUUGAGCAUCA
B5: chr2:202488911:202488912:-_ENSG00000155755_ENST00000286196|hu_mus|hu_hu_hu_mus_False|18_78 (ssRNA)
RNA: GGGAGUUCUACAGUCCGACGAUCAUUGAAACAUUUUUCAUAAUCUCCAGUAGCAUUCAGUAUUAUAGUAACAAAAGCUCAAUUGUAAAUACAUGUAUCUUAUAAAAAUACACUUAAAUUUAAAAACGGGGAGCGCAGGCGCCACAACAGAGGAUUGAGCAUCA
B6: chr17:62500844:62500845:-_ENSG00000108654_ENST00000583239|hu_hu|FALSE|FALSE (ssRNA)
RNA: GGGAGUUCUACAGUCCGACGAUCCUUGAUAAAAAUUCUUCUCAAAUUUAGGCAGCUCAUCAAGAUUCCACUUCUUUUUAACUAAUUUCUCCCCAGGGUUUCCAAACUUCUUUCCAGAUAAGGGCCCUGCCCUACUUCCUCCAACAACAGAGGAUUGAGCAUCA
B7: chr2:202488911:202488912:-_ENSG00000155755_ENST00000286196|hu_mus|hu_hu_hu_mus_False|18_68 (ssRNA)
RNA: GGGAGUUCUACAGUCCGACGAUCAUUGAAACAUUUUUCAUAAUCUCCAGUAGCAUUUCAGCAUUAUUAAUCAAAAACUCAAUUGUAAAUACAUGUAUCUUAUAAAAAUACACUUAAAUUUAAAAACGGGGAGCGCAGGCGCCACAACAGAGGAUUGAGCAUCA
B8: chr2:216981417:216981418:+_ENSG00000079246_ENST00000392132|hu_hu|hu_hu_hu_mus_True|48_48 (ssRNA)
RNA: GGGAGUUCUACAGUCCGACGAUCCUGAUACUGGUCCUUGCCAGCAAGGGCAUUAUCAGUGCCAUCUGUGCCAUAGAGGACUAACGCAAUCUCAUCCUUGCUCUCCGAAAAUACCUGUCGUUGGACAAACAUAGUCAUCACUUUCAACAGAGGAUUGAGCAUCA
B9: 132431906_132432936_2116_CDS_ENSG00000170606_ENST00000304858|human|control|control (ssRNA)
RNA: GGGAGUUCUACAGUCCGACGAUCUCUCAUUUCAUACACAUAUUCCUCCACUGCGUUCUUAGCAUCAUUCCGCUCCUUCUCCAGUUUAUCCUGCAUGAUCAUCUUACCCUCAUUUUCAAUGUACAAGUUGAGCAUCUCUCUGUCCAACAGAGGAUUGAGCAUCA
B10: 96523144_96524318_649_CDS_ENSMUSG00000031751_ENSMUST00000053766|mouse|control|control (ssRNA)
RNA: GGGAGUUCUACAGUCCGACGAUCGGAAAGGUAUUCAAAUCUGUCUUUGCAGAGCUGAACCAUCAGAUGCAGGAAGACAAGUCCAGCAAACCAGAGGCACCACAUCACCACUUCCUCCACAGUCUGGACAUUCAGCACUCCAAACAACAGAGGAUUGAGCAUCA
B11: chr18:33606911:33606912:-_ENSG00000141425_ENST00000399022|hu_mus|FALSE|FALSE (ssRNA)
RNA: GGGAGUUCUACAGUCCGACGAUCUUCCAAUUUAUGUUCUUUCUCUGCAAGGGCUUCCUUUUGACAACGAAGAAAAUCUGCUAACAUUCGGGUGAGUUGCUUUCUAUCAUCUAUUUCUGCCGCCAGUCUGCCAUUAUAAUCUGCCAACAGAGGAUUGAGCAUCA
B12: chr12:48362563:48362564:+_ENSG00000134291_ENST00000256686|hu_hu|hu_hu_hu_mus_False|58_88 (ssRNA)
RNA: GGGAGUUCUACAGUCCGACGAUCUCCGUCAAGCCCUUCGAUAGACCCAUAGACUCUAAACUGUAAUCACUUUGUAUUUCUAAAAAAAAGAAACGCCAAAAACUUUCCAAAAAGCGGGGGUGGGGUGAGGCGGGAGGGGGAGGUCAACAGAGGAUUGAGCAUCA
B13: 419052_420092_3597_CDS_ENSG00000073614_ENST00000399788|human|control|control (ssRNA)
RNA: GGGAGUUCUACAGUCCGACGAUCUUCUAUUAGUUCUUUUACUUUUUUCCUCCUAUUUUUGCCACUCCCAUAUACACCAAUGUCGGUCCGGGGGCUCAGCACCUGUAACAAUGUAUGGCUAGAAUUCUUCUUAAGAAACGUCCGCAACAGAGGAUUGAGCAUCA
B14: chr7:888068:888069:+_ENSG00000164828_ENST00000456758|hu_hu|motif|central (ssRNA)
RNA: GGGAGUUCUACAGUCCGACGAUCUUGAACUAAAAAUGAUGAAAAAGAUGAUGCAGUGUAUCUGGCCAGCCACAAAAUCCGGUUCACGUAGAAAGACGCACCGCAUUUUUGAUUCCUGUCCCUAGAAUAAACUCUCGACACGGGCAACAGAGGAUUGAGCAUCA
B15: chr19:40639365:40639366:-_ENSMUSG00000025007_ENSMUST00000025979|mus_mus|motif|central (ssRNA)
RNA: GGGAGUUCUACAGUCCGACGAUCGGCUGCCACCUGGGGUAGACAGUCAGGGCGAGACUCAAAGAUCACCAGUAAAACACCGGUUGGGACAGUCACUUGUUCUAACUCCAGGUUUUUGGCAAUCCGAGUCCGGCGCAGGACGCGCAACAGAGGAUUGAGCAUCA
B16: chr2:168997265:168997266:-_ENSG00000198648_ENST00000355999|hu_mus|motif|central (ssRNA)
RNA: GGGAGUUCUACAGUCCGACGAUCUUUAUUCCGUGUAACAUCACCCCCUGUGGCUAAGAAUGCGCUUACUCCAAAAUCUGCGGUUUGUACUGAGCCAUCCUCACCCAGAAGAAUAUUUCCAGCUUUCAAAUCCCUAUGGAUCUGCAACAGAGGAUUGAGCAUCA
B17: chr1:229631779:229631780:-_ENSG00000069248_ENST00000261396|hu_hu|motif|central (ssRNA)
RNA: GGGAGUUCUACAGUCCGACGAUCUAAUUCCCAUUUACUGAUGUUUGAACUCGUCAGGCUAUAAAAGCUUGAUCUCUCUCGGUCCCAGAGAACACUUGAAAGUGUGAGAUCACUACUAGGAGAUAAAAUUCCAAAAAGAGAAGACAACAGAGGAUUGAGCAUCA
B18: chr2:202488911:202488912:-_ENSG00000155755_ENST00000286196|hu_mus|hu_hu_hu_mus_False|8_8 (ssRNA)
RNA: GGGAGUUCUACAGUCCGACGAUCAUUGAAACAUUUUUCAUAAUCUCCAGUAGCAUUUCAGCAUUAUGUAACAAAAGCUCAAUUGUAAAUACAUGUAUCUUAUAAAAAUACACUUAAAAACACGAGUAAAAAUGGGAGGCGCCACAACAGAGGAUUGAGCAUCA
B19: chr2:27806210:27806211:+_ENSMUSG00000026837_ENSMUST00000028280|mus_mus|FALSE|FALSE (ssRNA)
RNA: GGGAGUUCUACAGUCCGACGAUCUGUGGUUUCUCUGGCAGCUUCCACUGGCUUCUGAGUAGGGGCAGGCUCCUUUCCCGGGUCUUCAGGGUCUUCAUAAUAUGGAUACUCAUAGUAAUAGGUCUCACCCUCUCCUUCUGGGUACAACAGAGGAUUGAGCAUCA
B20: chr2:202488911:202488912:-_ENSG00000155755_ENST00000286196|hu_mus|hu_hu_hu_mus_False|1_18 (ssRNA)
RNA: GGGAGUUCUACAGUCCGACGAUCAUUGAAACAUUUUUCAUAAUCUCCAGUAGCAUUUCAGCAUUAUGUAACAAAAGCUCAAUUGUAAAUACAUGUAUCUUAUAAAAAUACACUUAAAUUUAAAAACGGGGAGCGCACAAAUACCAACAGAGGAUUGAGCAUCA
B21: chr2:202488911:202488912:-_ENSG00000155755_ENST00000286196|hu_mus|hu_hu_hu_mus_False|8_18 (ssRNA)
RNA: B18 RNA with A118U, A119U, C120U, C122A, G123A, G125A, U126C
B22: chr19:47150976:47150977:-_ENSG00000197380_ENST00000391916|hu_hu|motif|central (ssRNA)
RNA: GGGAGUUCUACAGUCCGACGAUCACUGGGGAGUCACCAUCGUCAUAAUAAAUACAGUAAUUUUAAAAAAGAAAAAAAAUACGGGAUUGGAACAGCUGAGGGUCAUCAGGCUUCCCCCAUUCCCUCUCACAGGGAGUGGGGGUCCAACAGAGGAUUGAGCAUCA
B23: chr2:202488911:202488912:-_ENSG00000155755_ENST00000286196|hu_mus|hu_hu_hu_mus_False|18_48 (ssRNA)
RNA: B7 RNA with U67G, A68U, U70A, A76G, U93C, G94A, A96G

These binders were tested against T1, UNK ZnF1-3 (assay: nsRBNS (natural sequence RNA bind-n-seq); RBNS binding buffer (assumed for nsRBNS): 25 mM Tris pH 7.5, 150 mM KCl, 3 mM MgCl2, 0.01% Triton X-100, 500 ug/ml BSA, 20 U/ml SUPERase-In, 4 C; UNK is unkempt and MSI1 is Musashi-1; names of the RNAs are library labels; protein concentration not given here; high values mean tight binding).

Binder	binding signal [enrichment R]
B1	1.08
B2	3.81
B3	1.58
B4	14
B5	5.43
B6	1.55
B7	7.64
B8	0.666
B9	0.774
B10	2.02
B11	0.802
B12	1.85
B13	0.677
B14	1.34
B15	1.58
B16	0.927
B17	1.07
B18	0.957
B19	0.892
B20	3.65
B21	6.76
B22	6.05
B23	3.69
